# From PubChem BioAssay (NCATS)
# Several values for one entry are separate records, joined by “and”; a condition that tells them apart may be missing. Equal values may be shown once. Results filed as inconclusive are left out. Entries that show only a call come without a potency. Activity calls are given as the source filed them. Calls follow the shape of the dose curve; as a rule, active = well fitted curve in the direction sought with a large enough effect; inconclusive = small, poorly fitted or top-dose-only effect, or another doubt; inactive = no such curve, though single readings can be large; an effect the other way counts as inactive or inconclusive.
# Columns and labels:
# [1] = Primary qHTS for inhibitors of nuclear receptor binding SET domain protein 2 (NSD2) in an isogenic RCH-ACV NSD2 p.E1099K mutant (9B) (AID 1645876); also: nearly all actives have a fitted effect of over 70% in size; also: potency is read from the fitted curve at half-maximal effect
# [2] = Primary qHTS for inhibitors of nuclear receptor binding SET domain protein 2 (NSD2) in an RCH-ACV wild type WT cells (2C) (AID 1645877); also: nearly all actives have a fitted effect of over 70% in size; also: potency is read from the fitted curve at half-maximal effect
# [3] = molecular target: Rap guanine nucleotide exchange factor 3 (Homo sapiens) (UniProt O95398); assay: Confirmatory qHTS for agonist of cAMP-regulated guanine nucleotide exchange factor 3 (EPAC1) (AID 1645881);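 also: EPAC1 catalysed release of BODIPY-GDP from Rap1B seen as fluorescence loss; nearly all actives have a fitted effect of over 75% in size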
# Rap guanine nucleotide exchange factor 3 (Homo sapiens), sequence (O95398 whole entry, looked up): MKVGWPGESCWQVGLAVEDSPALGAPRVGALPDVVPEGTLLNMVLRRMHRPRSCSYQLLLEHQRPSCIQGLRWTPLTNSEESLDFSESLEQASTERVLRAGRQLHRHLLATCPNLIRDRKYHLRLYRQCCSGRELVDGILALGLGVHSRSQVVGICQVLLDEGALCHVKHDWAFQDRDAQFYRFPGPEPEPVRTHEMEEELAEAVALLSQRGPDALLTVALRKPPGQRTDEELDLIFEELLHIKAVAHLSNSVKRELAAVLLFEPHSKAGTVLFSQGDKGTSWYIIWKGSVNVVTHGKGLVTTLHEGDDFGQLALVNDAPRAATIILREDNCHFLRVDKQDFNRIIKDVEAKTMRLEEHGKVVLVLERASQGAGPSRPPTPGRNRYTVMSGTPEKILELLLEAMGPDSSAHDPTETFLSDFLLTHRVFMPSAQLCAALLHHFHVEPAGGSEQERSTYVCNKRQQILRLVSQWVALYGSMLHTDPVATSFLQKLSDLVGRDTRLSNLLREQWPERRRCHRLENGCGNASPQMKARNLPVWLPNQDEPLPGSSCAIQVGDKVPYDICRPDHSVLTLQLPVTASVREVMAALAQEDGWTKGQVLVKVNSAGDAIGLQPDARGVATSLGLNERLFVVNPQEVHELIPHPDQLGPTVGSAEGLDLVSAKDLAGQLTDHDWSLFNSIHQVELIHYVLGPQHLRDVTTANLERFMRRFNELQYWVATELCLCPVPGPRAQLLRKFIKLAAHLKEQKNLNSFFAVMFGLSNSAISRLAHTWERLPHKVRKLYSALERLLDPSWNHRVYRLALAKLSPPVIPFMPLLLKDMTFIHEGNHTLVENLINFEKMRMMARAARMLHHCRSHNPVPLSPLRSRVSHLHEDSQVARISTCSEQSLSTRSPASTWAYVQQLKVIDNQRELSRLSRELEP
# [4] = molecular target: Rap guanine nucleotide exchange factor 4 (Homo sapiens) (UniProt Q8WZA2); assay: Confirmatory qHTS for agonist of cAMP-regulated guanine nucleotide exchange factor 4 (EPAC2) (AID 1645884);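 also: nucleotide exchange releases bodipy-GDP from Rap1 and this lowers its fluorescence; nearly all actives have a fitted effect of over 65% in size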
# Rap guanine nucleotide exchange factor 4 (Homo sapiens), sequence (Q8WZA2 whole entry, looked up): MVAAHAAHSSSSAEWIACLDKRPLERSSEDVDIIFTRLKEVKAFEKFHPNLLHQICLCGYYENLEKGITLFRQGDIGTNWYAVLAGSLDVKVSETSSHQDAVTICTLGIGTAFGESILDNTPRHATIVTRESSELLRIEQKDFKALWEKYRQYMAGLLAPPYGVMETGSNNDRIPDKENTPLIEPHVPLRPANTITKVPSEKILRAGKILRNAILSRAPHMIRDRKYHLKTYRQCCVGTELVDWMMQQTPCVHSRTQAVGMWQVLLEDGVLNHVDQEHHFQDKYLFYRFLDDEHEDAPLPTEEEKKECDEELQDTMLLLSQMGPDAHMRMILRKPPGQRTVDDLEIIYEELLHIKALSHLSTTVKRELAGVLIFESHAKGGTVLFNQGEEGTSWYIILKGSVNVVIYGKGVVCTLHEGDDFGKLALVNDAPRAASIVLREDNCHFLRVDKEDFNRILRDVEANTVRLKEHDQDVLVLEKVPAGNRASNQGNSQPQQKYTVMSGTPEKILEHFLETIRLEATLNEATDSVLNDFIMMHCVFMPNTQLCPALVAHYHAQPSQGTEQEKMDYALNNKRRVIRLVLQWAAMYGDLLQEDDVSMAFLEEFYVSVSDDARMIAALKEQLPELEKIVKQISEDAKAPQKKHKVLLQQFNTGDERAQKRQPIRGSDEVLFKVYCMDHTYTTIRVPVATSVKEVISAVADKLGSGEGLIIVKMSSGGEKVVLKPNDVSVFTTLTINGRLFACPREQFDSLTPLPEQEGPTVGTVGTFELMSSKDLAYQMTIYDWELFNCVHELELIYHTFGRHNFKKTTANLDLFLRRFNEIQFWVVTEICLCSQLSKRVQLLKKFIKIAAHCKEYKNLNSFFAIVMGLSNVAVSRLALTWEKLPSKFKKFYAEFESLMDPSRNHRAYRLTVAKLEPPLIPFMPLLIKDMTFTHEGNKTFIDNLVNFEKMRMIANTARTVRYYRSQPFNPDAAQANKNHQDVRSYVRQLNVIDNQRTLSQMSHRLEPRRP
# [5] = molecular target: Rap guanine nucleotide exchange factor 4 (Homo sapiens) (UniProt Q8WZA2); assay: Confirmatory qHTS for antagonist of cAMP-regulated guanine nucleotide exchange factor 4 (EPAC2) (AID 1645885); also: nearly all actives have a fitted effect of over 25% in size
# [6] = molecular target: Rap guanine nucleotide exchange factor 3 (Homo sapiens) (UniProt O95398); assay: Counterscreen qHTS for antagonist of cAMP-regulated guanine nucleotide exchange factor 3 (EPAC1) (AID 1645888);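 also: fluorescence loss as bound BODIPY-GDP is released from Rap1B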
# Method in brief: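 Rap1B-BODIPY-GDP 250 nM + GDP 50 uM; cpds 7-pt, final 9.74 nM–152 uM (activator mode) or from 7.32 nM upwards (inhibitor mode); RT; FI 480/540 nm at 5 and 30 min, then ± cAMP, reread.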
smiles,measurement,setting,value
Cc1ccc(N2CCN(CCC3NC(=O)c4ccccc43)CC2)cc1C (configuration not stated),Potency,[1],inactive
same,Potency,[2],inactive
CC(O)C(C)n1ncn(-c2ccc(N3CCN(c4ccc(OCC5COC(Cn6cncn6)(c6ccc(Cl)cc6Cl)O5)cc4)CC3)cc2)c1=O (configuration not stated),Potency,[2],inactive
NC(=O)CCCSc1nc(N)nc(-c2c(Cl)cc3c4c(cccc24)COC3)n1,Potency,[1],0.183 µM (active)
same,Potency,[2],0.23 µM (active)
CC(=O)[C@H]1CC[C@H]2[C@@H]3CC=C4C[C@@H](OS(=O)(=O)O)CC[C@]4(C)[C@H]3CC[C@]12C,Potency,[1],inactive
same,Potency,[2],inactive
same,outcome,[3],inactive
same,outcome,[4],inactive
same,Potency,[5],inactive
same,outcome,[6],inactive
CC1(C)C2CCC(CO[C@@H]3O[C@H](CO[C@@H]4OC[C@](O)(CO)[C@H]4O)[C@@H](O)[C@H](O)[C@H]3O)C1C2 (some centres not stated),Potency,[1],inactive
same,Potency,[2],inactive
CC(C)=CCc1cc2c(cc1O)OC[C@H]1c3ccc(O)cc3O[C@@H]21,Potency,[2],14.2 µM (active)
CCCCCCCCC(=O)N[C@H](CN1CCCC1)[C@H](O)c1ccc2c(c1)OCCO2,Potency,[1],23 µM (active)
same,Potency,[2],18.3 µM (active)
CC(C)(CNC(=O)c1cccc(-c2noc(C(F)(F)F)n2)c1)c1coc(-c2ccccc2)n1,Potency,[1],20.9 µM (active)
same,Potency,[2],23.5 µM (active)
C=C1CC2OC(=O)C(=C)C2C(O)/C=C(\C)CCC1O (configuration not stated),Potency,[1],18.3 µM (active)
same,Potency,[2],16.3 µM (active)
C[C@H](Nc1ncnc2nc[nH]c12)c1cc2cccc(Cl)c2c(=O)n1-c1ccccc1,Potency,[1],4.09 µM (active) and 372 nM (active)
same,Potency,[2],7.28 µM (active) and 4.68 µM (active)
O=C(Nc1cnc(Cl)nc1)c1ccc(F)c(F)c1,Potency,[1],inactive
same,Potency,[2],inactive
COc1cc(N2CCC(N3CCN(C)CC3)CC2)ccc1Nc1ncc(Cl)c(Nc2ccccc2P(C)(C)=O)n1,Potency,[1],3.65 µM (active) and 1.05 µM (active)
same,Potency,[2],4.09 µM (active) and 1.48 µM (active)
CC(=O)O[C@H]1[C@@]2(O)C[C@H](C)[C@H](OC(=O)c3ccccc3)[C@@H]2[C@@H](OC(=O)CO)[C@]2(OC(C)=O)C[C@H]3C(=O)C(C)(C)C[C@@H]3[C@@]1(C)[C@H]2OC(C)=O,Potency,[2],inactive
